Assays:
[1] = system: Vero E6 infected with SARS-CoV-2; experiment: morphology score (similarity to uninfected cells); higher = more like uninfected cells; settings: 24 h
[2] = system: Vero E6 infected with SARS-CoV-2; experiment: SARS-CoV-2 infection rate relative to infected DMSO; higher = more infection, active = 60 or less; settings: 24 h

| SMILES | morphology score [1] | SARS-CoV-2 infection rate [2] |
| --- | --- | --- |
| CC(C)(C)c1ccc(S(=O)(=O)Nc2ccc(Cl)cc2C(=O)c2cc[n+]([O-])cc2)cc1 [vercirnon] (10 µM) | 0.0488 | 98.5% (inactive) |
| NCCCNCCCCNCCCN [spermine] (10 µM) | 0.0211 | 107% (inactive) |
| O=c1oc2c(O)c(O)cc3c(=O)oc4c(O)c(O)cc1c4c23 [ellagic-acid] (10 µM) | 0.105 | 94% (inactive) |
| CCCN(CCC)C(=O)C(CCC(=O)O)NC(=O)c1ccccc1 (centres undefined) [proglumide] (10 µM) | 0.0817 | 107% (inactive) |
| N[C@@H](CSC(c1ccccc1)(c1ccccc1)c1ccccc1)C(=O)O [S-trityl-L-cysteine] (0.833333 µM) | 0.107 | 110% (inactive) |
| COC(=O)[C@H](c1ccccc1Cl)N1CCc2sccc2C1 [clopidogrel] (10 µM) | 0.229 | 99% (inactive) |
| CCCN1CCN(c2ccc(C(=O)NC3(C(=O)NCC#N)CCCCC3)cc2)CC1 [balicatib] (10 µM) | 0.59 | 46% (active) |
| CC(C)[C@]12O[C@H]1[C@@H]1O[C@]13[C@]1(O[C@H]1C[C@H]1C4=C(CC[C@@]13C)C(=O)OC4)[C@@H]2O [triptolide] (10 µM) | 0.381 | 89% (inactive) |
| CC(C)(C)NCC(O)c1ccccc1Cl (centres undefined) [tulobuterol] (10 µM) | -0.0152 | 115% (inactive) |
| CCCCN1CCCC1CNC(=O)c1cc(C#N)c2ccccc2c1OC (centres undefined) [nafadotride] (10 µM) | 0.327 | 89% (inactive) |
| C[C@H](Nc1cc(NS(=O)(=O)N2CCC2)nc(SCc2cccc(F)c2F)n1)[C@@H](O)CO (10 µM) | 0.112 | 99% (inactive) |
| CN1C(=O)C(F)=C[C@]2(C)[C@H]3CC[C@]4(C)[C@@H](C(=O)NCc5nc6cccnc6[nH]5)CC[C@H]4[C@@H]3CC[C@@H]12 (10 µM) | 0.0239 | 100% (inactive) |
| C[C@H]1C[C@@H]2[C@H]([C@@H](O)C[C@@]3(C)[C@H]2CC[C@]3(O)C(=O)CO)[C@@]2(C)C=CC(=O)C=C12 [methylprednisolone] (10 µM) | -0.0624 | 108% (inactive) |
| CN1C(=O)OC(C)(C)C1=O [trimethadione] (10 µM) | 0.1 | 106% (inactive) |
| CN(C)CCn1cc(S(=O)(=O)c2cccc(F)c2)c2cccnc21 (10 µM) | -0.0241 | 109% (inactive) |
| Cc1cc(NS(=O)(=O)c2ccc(N)cc2)no1 [sulfamethoxazole] (10 µM) | 0.128 | 94.5% (inactive) |
| O=C(Nc1cccc(Cl)c1)c1ccccn1 (10 µM) | 0.228 | 106% (inactive) |
